PI5P4Ka inh: PI5P4K alpha (human) kinase inhibition. PI5P4Kalpha enzyme, ADP-Glo luminescence, 60 min; active compounds read low. max response, %. 330,000 tested, 1.2% active. AID 652105; active means max response of -50% or lower; inconclusive means between -30% and -50%; inactive means -30% or higher; further: value at the top dose of about 77 µM; on the % scale 0 is the no-effect control and ±100 the full control effect
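Controls without substrate or without enzyme flank wells where PI5P4Kalpha converts substrate using 5 microM ATP (final). Incubation lasts 60 minutes at room temperature; ADP formed is read by ADP-Glo luminescence.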
FEN1 inhibitor: blocks human flap endonuclease 1. P39748. 390,000 tested, 0.35% active. Potency, µM (doses to about 114 µM), for inactives: at the top dose activity change, negative = inhibition, hits mostly inhibitors. Recombinant FEN1 flap cleavage, fluorescence, 15 min; further: potency means the concentration at half of the fitted maximal effect; on the % scale 0 is the no-effect control and ±100 the full control effect; nearly all actives have a fitted effect of over 65% in size
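Enzyme 10 nM, 15 min RT preincubation with compound; start with substrate 50 nM final; reads at 0 and 15 min; qHTS titration, four-parameter Hill fit.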
TCR activator: T cell receptor activation | primary human leukocytes, anti-CD3, IL-2 HTRF, 48 h | Potency, µM (series often up to 9.22 µM), for the others: top-dose activation of IL-2 secretion, actives largely listed as activators | 330,000 tested, under 10 active | AID 504894; further: % of control where 0% means no effect
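Using a-CD3 beads without co-stimulation, primary human leukocytes were exposed to compounds for 48 hr. An HTRF IL-2 kit measured the cytokine, with europium-to-d2 energy transfer producing emission at 665nm upon 320nm excitation.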
VDR inh: vitamin D3 receptor (human) inhibition; VDR-SRC2-3 peptide fluorescence polarization, 2 h; P11473; Potency, µM, without a hit: max response, negative = inhibition, actives largely listed as inhibitors; AID 504847; 400,000 tested, 0.93% active; further: potency means the concentration at half of the fitted maximal effect; on the % scale 0 is the no-effect control and ±100 the full control effect
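After 23 nl compound addition and a short centrifugation, plates sat for 2 hours at ambient temperature; polarization of fluorescence then indicated loss of VDR binding to peptide SRC2-3.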
WRN helicase inh: inhibitors of human WRN helicase; WRN helicase unwinding, fluorescent forked duplex, kinetic; AID 651768; 360,000 tested, 0.46% active; Potency, µM (doses to about 114 µM), without a hit: top-dose activity change, negative = inhibition, most hits filed as inhibitors; further: potency means the concentration at half of the fitted maximal effect; on the % scale 0 is the no-effect control and ±100 the full control effect; nearly all actives have a fitted effect of over 55% in size
Target sequence (Q14191 whole entry, looked up): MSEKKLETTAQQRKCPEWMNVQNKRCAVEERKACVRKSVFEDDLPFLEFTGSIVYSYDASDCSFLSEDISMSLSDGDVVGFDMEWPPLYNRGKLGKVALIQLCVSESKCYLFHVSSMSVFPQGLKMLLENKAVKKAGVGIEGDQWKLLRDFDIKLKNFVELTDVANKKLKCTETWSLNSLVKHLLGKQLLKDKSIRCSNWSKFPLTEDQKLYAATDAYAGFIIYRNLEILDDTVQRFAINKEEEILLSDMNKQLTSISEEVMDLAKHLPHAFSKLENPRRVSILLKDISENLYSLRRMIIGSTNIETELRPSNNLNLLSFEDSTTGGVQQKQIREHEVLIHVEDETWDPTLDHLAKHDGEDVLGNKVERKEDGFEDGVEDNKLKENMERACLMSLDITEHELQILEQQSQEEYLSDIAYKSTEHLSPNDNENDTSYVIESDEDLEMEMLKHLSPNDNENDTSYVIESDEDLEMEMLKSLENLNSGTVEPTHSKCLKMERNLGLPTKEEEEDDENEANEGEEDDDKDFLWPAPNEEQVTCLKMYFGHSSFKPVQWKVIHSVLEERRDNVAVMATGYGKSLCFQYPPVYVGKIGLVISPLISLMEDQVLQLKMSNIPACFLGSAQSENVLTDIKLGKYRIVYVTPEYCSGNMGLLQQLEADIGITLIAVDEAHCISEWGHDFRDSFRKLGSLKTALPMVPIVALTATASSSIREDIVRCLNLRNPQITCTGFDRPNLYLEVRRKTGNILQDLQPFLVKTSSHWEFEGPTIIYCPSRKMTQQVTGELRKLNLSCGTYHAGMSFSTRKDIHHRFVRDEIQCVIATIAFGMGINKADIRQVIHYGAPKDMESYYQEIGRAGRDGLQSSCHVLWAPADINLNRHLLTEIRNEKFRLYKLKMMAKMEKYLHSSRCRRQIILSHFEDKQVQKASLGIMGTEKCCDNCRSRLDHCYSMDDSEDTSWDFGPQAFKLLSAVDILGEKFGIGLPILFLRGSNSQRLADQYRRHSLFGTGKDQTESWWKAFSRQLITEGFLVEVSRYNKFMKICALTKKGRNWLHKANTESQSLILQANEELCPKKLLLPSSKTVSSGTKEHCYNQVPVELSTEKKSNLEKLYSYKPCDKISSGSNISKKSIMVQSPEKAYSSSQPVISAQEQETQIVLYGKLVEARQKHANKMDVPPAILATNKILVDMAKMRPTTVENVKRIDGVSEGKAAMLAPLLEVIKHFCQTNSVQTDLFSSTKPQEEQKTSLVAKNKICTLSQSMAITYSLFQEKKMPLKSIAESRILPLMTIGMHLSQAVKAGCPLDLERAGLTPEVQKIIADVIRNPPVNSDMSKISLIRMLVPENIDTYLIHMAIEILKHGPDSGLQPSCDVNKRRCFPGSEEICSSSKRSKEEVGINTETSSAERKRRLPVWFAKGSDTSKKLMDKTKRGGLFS
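Primary qHTS, 1536-well format. 20 nM WRN + compound, 15 min RT; start with 100 nM forked fluorophore/quencher duplex, 2 mM ATP (final); kinetic read ex 525/em 598 nm.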
PLK1 PBD block: inhibitors of human PLK1 polo-box domain binding; P53350; Plk1 PBD binding of FITC phosphopeptide, fluorescence polarization; Potency, µM, inactives show max response, negative = inhibition, hits mostly inhibitors; 360,000 tested, 2.8% active; further: potency means the concentration at half of the fitted maximal effect; series mostly up to about 57 µM; on the % scale 0 is the no-effect control and ±100 the full control effect; nearly all actives have a fitted effect of over 65% in size
* marks the source's active call; other numbers are inactive results; [ ] = dose if it differs, or a comment. A selection: hits, their analogues and other compounds. The true share with any hit is near 3.7%. Unless noted, the call rests on the fitted dose curve; in most records, active means well fitted curve in the direction sought with a large enough effect; inconclusive means small, poorly fitted or top-dose-only effect, or another doubt; inactive means no such curve, though single readings can be large; an effect the other way counts as inactive or inconclusive.

What do the screens show for `Cn1cccc1Cc1nnc(SCC(=O)Nc2ccccc2)n1-c1ccc(F)cc1`?
PI5P4Ka inh: -18; FEN1 inhibitor: 7%; TCR activator: 0%[46.1 µM]; VDR inh: 6%; WRN helicase inh: -7%; PLK1 PBD block: inconclusive

How did Cc1nc2c(C(=O)NCCC3=CCCCC3)c[nH]n2c(=O)c1Cl do in these assays?
FEN1 inhibitor: -18%; VDR inh: -18%; WRN helicase inh: -18%; PLK1 PBD block: 24µM*

How did N#C/C(=C(/O)CCl)c1nc2c(s1)CCc1ccccc1-2 do in these assays?
PI5P4Ka inh: -27; FEN1 inhibitor: inconclusive; TCR activator: -6%; VDR inh: inconclusive; WRN helicase inh: inconclusive; PLK1 PBD block: 7.5µM*

What do the screens show for `O=C(Nc1ccc(-c2n[nH]c(=S)o2)cc1)c1ccccc1Br`?
PI5P4Ka inh: -57*; FEN1 inhibitor: -4%; TCR activator: -5%; VDR inh: inconclusive; WRN helicase inh: -1%; PLK1 PBD block: -11%

What do the screens show for `C=C(C(C)=O)C(O)/C=C/c1ccco1` (centres undefined)?
VDR inh: 6%

What do the screens show for `O=C(c1cnccn1)N1CCC[C@@]2(CCN(c3ccccc3)C2)C1`?
VDR inh: -10%

How did COc1ccccc1Cc1nnc(NC(=O)C2CCN(C(=O)c3ccco3)CC2)s1 do in these assays?
PI5P4Ka inh: -26; FEN1 inhibitor: 11%; TCR activator: -3%; VDR inh: inconclusive; WRN helicase inh: inconclusive; PLK1 PBD block: 27µM*

Results for COc1cccc(NC(=O)c2nc(S(C)(=O)=O)ncc2Cl)c1 ?
PI5P4Ka inh: 2; FEN1 inhibitor: -6%; TCR activator: -3%; VDR inh: 20µM*; WRN helicase inh: -10%; PLK1 PBD block: 24µM*

Results for CCCCC/C=C/C1=CC(=O)C[C@H](c2ccc(OC)cc2)C1 ?
PI5P4Ka inh: 10; FEN1 inhibitor: inconclusive; TCR activator: 0%; VDR inh: -25%; WRN helicase inh: 4%; PLK1 PBD block: -6%

Results for CCOc1ccc(C(c2c(O)nc(SC)[nH]c2=O)c2c(O)nc(SC)[nH]c2=O)cc1 ?
PI5P4Ka inh: inconclusive; FEN1 inhibitor: -1%; TCR activator: 0%; VDR inh: inconclusive; WRN helicase inh: -5%; PLK1 PBD block: 24µM*

How did COc1ccccc1CNC(=O)Cn1ncc2c(C)n(Cc3ccccc3Cl)c(C)c2c1=O do in these assays?
FEN1 inhibitor: 9%; VDR inh: 5%

What do the screens show for `CC(C)=CCc1c2c(c(O)c3c(=O)c(O)c(-c4ccccc4)oc13)C=CC(C)(C)O2`?
VDR inh: -4%

Results for CNc1ccc(C=C2c3ccccc3-c3ccccc32)cc1 ?
FEN1 inhibitor: -22%

Results for O=C(c1ccccc1)C(I)(I)N1CCOCC1 ?
FEN1 inhibitor: 13%

What do the screens show for `Cc1ccc(/C=C2\SC(=S)N(/N=C/c3cc([N+](=O)[O-])ccc3O)C2=O)o1`?
PI5P4Ka inh: -84*; FEN1 inhibitor: 50µM*; TCR activator: 1%; VDR inh: inconclusive; WRN helicase inh: 35µM*; PLK1 PBD block: 12µM*

How did CC(C)Oc1ccc(-c2nc3c(C#N)c[nH]n3c2NC2CCCCC2)cc1 do in these assays?
FEN1 inhibitor: 8%; VDR inh: 8%

How did CCCCCCCc1ccc(-c2ccc(O)cc2)nc1 do in these assays?
PI5P4Ka inh: 5; FEN1 inhibitor: -29%; TCR activator: -1%; VDR inh: 0%; WRN helicase inh: 6%[57.1 µM]; PLK1 PBD block: 24µM*

What do the screens show for `CC(=O)c1ccc(N2CCN(CC(=O)N(CC(C)C)c3c(N)n(CC(C)C)c(=O)[nH]c3=O)CC2)cc1`?
PI5P4Ka inh: 2; FEN1 inhibitor: -6%; VDR inh: -11%; WRN helicase inh: 8%; PLK1 PBD block: 6%

How did CCc1nnc(NC(=O)CSc2nnc(-c3ccccc3O)o2)s1 do in these assays?
PI5P4Ka inh: 7; FEN1 inhibitor: -5%; TCR activator: 1%; VDR inh: -16%; WRN helicase inh: -7%[57.1 µM]; PLK1 PBD block: 24µM*

What do the screens show for `O=C(Cn1cnc2nc3c(cc2c1=O)CCCC3)N1CCN(c2ccccc2)CC1`?
FEN1 inhibitor: 20%; VDR inh: 2%

Results for Cn1c(CNC(=O)c2ccccc2)nnc1SCC(=O)Nc1nccs1 ?
PI5P4Ka inh: inconclusive; FEN1 inhibitor: -7%; TCR activator: 7%; VDR inh: inconclusive; WRN helicase inh: inconclusive; PLK1 PBD block: 3.4µM*

How did O=C(O)C(Cc1ccc2c(c1)oc1ccccc12)NCP(=O)(O)O (centres undefined) do in these assays?
VDR inh: 1%

Results for O=c1[nH]c2ccccc2c(O)c1-c1ccccc1[N+](=O)[O-] ?
PI5P4Ka inh: -6; FEN1 inhibitor: 2%; TCR activator: -3%; VDR inh: -13%; WRN helicase inh: 11%[57.1 µM]; PLK1 PBD block: 24µM*

Results for O=S(=O)(NC1CC2CCC1C2)c1ccc(Br)s1 (centres undefined) ?
PI5P4Ka inh: inconclusive; FEN1 inhibitor: 3%; TCR activator: 5%; VDR inh: -20%; WRN helicase inh: -15%; PLK1 PBD block: 3.4µM*

What do the screens show for `COC(=O)c1c(NC(=O)COC(=O)c2ccc(NC(=O)CC#N)cc2)sc2c1CCCCC2`?
PI5P4Ka inh: -62*; FEN1 inhibitor: inconclusive; TCR activator: 5%; VDR inh: 7%; WRN helicase inh: 56µM*; PLK1 PBD block: -14%

Results for Cn1nnnc1Sc1ncnc2scc(-c3ccccc3)c12 ?
PI5P4Ka inh: -52*; FEN1 inhibitor: 3%; TCR activator: -5%; VDR inh: inconclusive; WRN helicase inh: -17%; PLK1 PBD block: -7%

What do the screens show for `Oc1c(Cl)cc(CN2CCOCC2)c2cccnc12`?
PI5P4Ka inh: -6; FEN1 inhibitor: inconclusive; TCR activator: -20%; VDR inh: inconclusive; WRN helicase inh: -1%; PLK1 PBD block: inconclusive
